Data on 4 compounds can be found in PubChem BioAssay (NCATS).

Unmarked numbers belong to inactive results. Records with an inconclusive call do not appear. Calls of active or inactive are those of the source. Unless noted, the call rests on the fitted dose curve; in most records, active means well fitted curve in the direction sought with a large enough effect; inconclusive means small, poorly fitted or top-dose-only effect, or another doubt; inactive means no such curve, though single readings can be large; an effect the other way counts as inactive or inconclusive.

The nature of test [1]: KB-3-1 P-gp reporter qHTS against the NCATS DSHEA and TCM libraries (AID 1919975). Further: 0% is about no effect. The note with it: KB-3-1 parental cells, CellTiter-Glo luminescence viability, 72 h; series mostly up to 26.1 µM. In short, it runs like this:
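Parental KB-3-1 cells, 500 cells/well, in DMEM with 10% FBS, exposed 72 h at 37 C to compounds in concentration-response. Viability read by CellTiter-Glo luminescence after 30 min at room temperature.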

Test [2] has as its target Cytochrome P450 1A2 (Homo sapiens) (UniProt P05177). As to the kind of experiment: qHTS for inhibitors of CYPIA2 against the NCATS DSHEA and TCM libraries (AID 1919976). Further: potency means the concentration at half of the fitted maximal effect. The note with it: recombinant CYP1A2 enzyme activity, luminescence; series mostly up to 37 µM. Put shortly:
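Reaction started with 1x NADPH regeneration solution and run 30-45 min, room temperature, protected from light, after compounds sat 15 min with CYP1A2 and pro-luciferin substrate. P450-Glo detection gave luminescence; furafylline served as control.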

A short description of test [3]: qHTS Counterscreen for compound interference against the NCATS DSHEA and TCM libraries (AID 1919978).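 Further: compounds preincubated with 1 µM D-luciferin or buffer before detection reagent; % of control where 0% means no effect.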 The settings on record: firefly luciferase detection reagent interference, luminescence. Put shortly: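 Firefly luciferase detection reagent was added after compounds (19.5 nM–39.8 uM final) had been incubated 15 min at room temperature with 1 uM D-luciferin or with 100 mM phosphate buffer alone. Luminescence was read after 30 min at room temperature.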
(In qHTS, concentration-response curves come from the screen itself.)

Test [4] can be described thus: Dual reporter qHTS for antagonist of Pregnane X Receptor (hPXR) against the NCATS DSHEA and TCM libraries: Fluorescence Readout (AID 1920061). Further: 0% is about no effect. The note with it: PXR dual reporter cells, antagonist mode; series mostly up to 40 µM. In short, it runs like this: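 Rifampicin-stimulated (2 uM final) hPXR-luciferase HepG2 cells were treated for 24 h with DSNP/TCM substances. Viability came from CellTiter-Fluor fluorescence, reporter activity from ONE-Glo luminescence.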

Test [5] in a line: Cytometric Cell-Based qHTS for Inhibitors of the mTORC1 Signaling Pathway in MEF (Tsc2-/-, p53-/-) Cells (AID 2660).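 Further: Tsc2 and p53 null MEFs carrying empty vector with compound for 24 h; percent of cells above a phospho-rpS6 to PI ratio cutoff in each well; plate controls were DMSO for no effect and rapamycin for full effect.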 The settings on record: mTORC1 pathway cytometry; series mostly up to 38.3 µM. Put shortly:
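Percent of cells positive for normalized phospho-S6 staining is reported, with the cutoff set from rapamycin (7.5 nM) versus DMSO wells. Tsc2-/-, p53-/- MEFs received compound for 24 hrs.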

Test [6] in a line: High Content Imaging Cell-Based qHTS for Inhibitors of the mTORC1 Signaling Pathway in MEF (Tsc2-/-, p53-/-) Cells (AID 2666).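 Further: percent of cells scored positive for phospho-rpS6 Ser235/236 immunostaining by imaging.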 The note with it: series mostly up to 38.3 µM. Put shortly: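 MEF Tsc2-/- p53-/- (empty vector), DMEM/10% FBS; cpd 24 h 37 °C; PFA fix, Alexa-488 p-rpS6 S235/236 Ab, Hoechst; imaged; rapamycin-defined inhibition; % positive cells/well.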
The nature of test [7]: High Content Imaging Cell-Based qHTS for Inhibitors of the mTORC1 Signaling Pathway in MEF Cells (AID 2667).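 Further: Tsc2-/- p53-/- MEFs stably re-expressing wild-type Tsc2 exposed 24 h; plate controls were DMSO wells for no effect and rapamycin control wells for full effect.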 The settings on record: series mostly up to 38.3 µM. In short, it runs like this:
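Read-out is the share of phospho-rpS6-positive cells per well, from Hoechst-normalized Alexa-488 Ser235/236 staining imaged on IN Cell. Cells: WT Tsc2-expressing Tsc2-/-, p53-/- MEFs exposed to compound for 24 hrs.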

Test [8] in a line: Cytometry Cell-Based qHTS for Inhibitors of the mTORC1 Signaling Pathway in MEF cells (AID 2668).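 Further: Tsc2-/- p53-/- mouse embryonic fibroblasts stably re-expressing wild-type Tsc2; percent cells positive for phospho-rpS6 Ser235/236 relative to propidium iodide stain; plate controls were DMSO wells for no effect and 7.5 nM rapamycin control wells for full effect.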 The settings on record: mTORC1 pathway readout; series mostly up to 38.3 µM. In short, it runs like this: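 MEFs (Tsc2-/-, p53-/- stably expressing WT Tsc2) treated 24 h at 37 degree Celsius, fixed, stained with Alexa-488 anti-phospho-rpS6 Ser235/236 and propidium iodide; Acumen laser scanning. Reported as % positive cells, phospho-S6 normalized to PI.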

The target of test [9] is Ubiquitin carboxyl-terminal hydrolase 2 (Homo sapiens) (UniProt O75604). As to the kind of experiment: qHTS Validation Assay for Inhibitors of Ubiquitin-specific Protease USP2a Using CHOP2 as the Reporter (AID 463106).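 Further: plate controls were DMSO for no effect and full inhibition by NEM for full effect.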 The note with it: USP2a cleavage of CHOP2 reporter, enzymatic; series mostly up to 38.3 µM. In short, it runs like this:
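Fluorescence read-out at Ex 485nm/Em 531nm after 60min RT, following addition of 25nM Ub-CHOP2 plus 25nM reporter substrate to USP2 core (10nM) pretreated 30min with compound. Data normalized to NEM full inhibition; concentration-response curves fitted.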

The target in test [10] is DNA polymerase III PolC-type (Bacillus subtilis (strain 168)) (UniProt P13267). As to the kind of experiment: qHTS Validation Assay for the Inhibitors of DNA Replication in Gram-Positive Bacteria (AID 485295).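 Further: PicoGreen fluorescence of double-stranded DNA made on primed circular M13 template; 0% = DMSO wells and -100% = EDTA-quenched background wells.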 The settings on record: Gram-positive bacterial DNA replication assay; series mostly up to 57.1 µM. Put shortly: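 Reconstituted B. subtilis Pol III holoenzyme (PolC, beta clamp, SSB, primase) preincubated with compound, then M13Gori single-stranded circular template with dNTPs/NTPs added; room temperature reaction. Stopped with EDTA/PicoGreen; dsDNA fluorescence read, EDTA as full-inhibition control.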

In test [11] the target is Tumor susceptibility gene 101 protein (Homo sapiens) (UniProt Q99816). As to the kind of experiment: qHTS Validation Assay for Iinhibitors of HIV-1 Budding by Blocking the Interaction of PTAP/TSG101 (AID 485342; calls by dose curve; further: 0% is about no effect). The settings on record: TSG101-PTAP binding, fluorescence polarization, 4-point titration; series mostly up to 115 µM. In short, it runs like this: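 Tsg101 binding domain (10 uM) with FITC-labeled PTAP peptide (50 nM) in HEPES pH 7.5 buffer, 20 min at r.t. with compounds. Binding measured by fluorescence polarization.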

Test [12] can be described thus: qHTS Validation Assay to Find Inhibitors of Chronic Active B-Cell Receptor Signaling (AID 485345; active means well fitted curve in the direction sought with a large enough effect in the main read-out, with a control signal flat, not every such curve was filed as active;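 further: 0% = untreated basal cells and 100% = 10 µM MG-132 proteasome inhibitor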). The note with it: ABC-DLBCL cells, chronic BCR signaling reporter, CBG luciferase; series mostly up to 46.1 µM. Put shortly:
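TMD8 ABC-DLBCL cells stably carrying doxycycline-inducible IkappaBalpha–green luciferase fusion plus unfused red luciferase; compounds 46 uM to 3 nM, 4 h at 37C with doxycycline. Corrected green/red luminescence ratio normalized to 10 uM MG-132 and basal cell wells; curves fitted.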

Test [13] deals with Beta-2 adrenergic receptor (Homo sapiens) (UniProt P07550). As to the kind of experiment: qHTS validation assay of beta-arrestin-biased ligands of beta2-adrenergic receptor (AID 485366). Further: 0% is about no effect. The note with it: cell-based beta-arrestin recruitment to ADRB2, qHTS; series mostly up to 46.1 µM. In short, it runs like this:
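Screening used a titration range of up to 46 microM in a beta-arrestin recruitment Tango luciferase assay. Cells in 1% FBS medium were treated 18 hr at 37 degrees C, and luminescence was normalized to %Activity.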

For test [14], the target named is ATP-dependent 6-phosphofructokinase (Trypanosoma brucei brucei) (UniProt O15648). As to the kind of experiment: qHTS Validation Assay to Find Inhibitors of T. brucei phosphofructokinase (AID 485368). The settings on record: T. brucei PFK enzyme assay, qHTS 7-point titration; at 57.5 µM (top of the series). Put shortly: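 PFK-generated ADP was measured after 45 min at room temperature using ADP-Glo. The reaction contained 0.5 mM F6P and 0.1 mM ATP.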

For test [15], the target named is Thioredoxin reductase 1, cytoplasmic (Rattus norvegicus) (UniProt O89049). As to the kind of experiment: qHTS Assay for Substrates of Mammalian Selenoprotein Thioredoxin Reductase 1 (TrxR1) (AID 488772).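 Further: 0% is about no effect; a drop in NADPH fluorescence below the no-compound background marks a TrxR1 substrate.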 The settings on record: purified TrxR1, NADPH consumption substrate assay; series mostly up to 57.1 µM. Put shortly:
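In this dual-purpose format, potential substrates are identified from the first fluorescence read after selenite addition, not from the 8-minute delta. Rat enzyme is preincubated with NADPH and then with compound at ~22 deg C.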

Test [16] has the same target. As to the kind of experiment: qHTS Assay for Inhibitors of Mammalian Selenoprotein Thioredoxin Reductase 1 (TrxR1) (AID 488773).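 Further: drop in NADPH fluorescence over an 8 min run after selenite addition; on the % scale 0 is the no-effect control and ±100 the full control effect; nearly all actives have a fitted effect of over 40% in size.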 The note with it: purified TrxR1 enzyme activity; series mostly up to 57.1 µM. In short, it runs like this:
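Inhibition is scored from the loss of NADPH fluorescence between first and last reads of an 8-min kinetic run. Selenite (400 uM) was the substrate, added after 15 min compound preincubation at room temperature.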

Test [17] deals with Flap endonuclease 1 (Homo sapiens) (UniProt P39748). As to the kind of experiment: qHTS Validation Assay for the Inhibitors of Human Flap endonuclease 1 (FEN1) (AID 488816). Further: on the % scale 0 is the no-effect control and ±100 the full control effect. The settings on record: FEN1 nuclease activity, fluorogenic DNA substrate; series mostly up to 57.1 µM. Put shortly: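 Enzyme reagent 10 nM; cpds pinned; 15 min RT preinc.; substrate 50 nM final; reads t=0 and 15 min; no-enzyme buffer wells as neg. control; normalized data, 4-parameter Hill fit.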

The target in test [18] is Chromobox protein homolog 1 (Homo sapiens) (UniProt P83916). As to the kind of experiment: qHTS Validation Assay for Inhibitors of HP1-beta Chromodomain Interactions with Methylated Histone Tails (AID 488953).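 Further: loss of AlphaScreen luminescence from HP1-beta binding biotinylated H3K9me3 peptide; on the % scale 0 is the no-effect control and ±100 the full control effect; nearly all actives have a fitted effect of over 50% in size.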 The note with it: HP1-beta chromodomain / methylated histone peptide binding assay; series mostly up to 114 µM. Put shortly: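 AlphaScreen proximity signal from streptavidin donor and nickel chelate acceptor beads (final 10 ug/mL) after 30 min dark incubation. Compounds had 30 min at room temperature with preformed complex of 50 nM HP1-beta and 50 nM b-H3(1-18)K9me3 in PBS pH 7.4 with 0.01% Tween-20.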

Test [19] deals with Methanococcus maripaludis chaperonin (MmCpn) (UniProt Q6LX38). As to the kind of experiment: High-Throughput Screening for Modulators of Cytosolic Chaperonin Activity: MmCpn Primary Screen (AID 488978). Further: 0% is about no effect. The settings on record: Purified MmCpn ATPase activity, ADP HTRF detection, 10 min; series mostly up to 76.9 µM. Put shortly: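 MmCpn at 50 nM final was preincubated 5 min at RT with compound. ATP was then added at 30 uM final for 10 min at 37 C. ADP formed was detected by Transcreener HTRF (665/590 nm).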
(Time-resolved FRET reads energy transfer from a long-lived donor to a nearby acceptor.)

Test [20] has as its target D(1A) dopamine receptor (Homo sapiens) (UniProt P21728). As to the kind of experiment: HTS Assay for Allosteric Agonists of the Human D1 Dopamine Receptor: Primary Screen for Agonists (AID 488981). Further: 0% is about no effect. The settings on record: Inducible HEK293 T-REx D1 cells, calcium-flux fluorescence, 180 s kinetic; series mostly up to 41.8 µM. In short, it runs like this:
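Tetracycline-induced HEK293 Trex D1 cells with forced coupling to calcium, loaded with no-wash calcium dye; kinetic fluorescence read 180 s after compound addition for agonism, then a further 180 s after an EC20 dopamine challenge for potentiation.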

Sequence of Thioredoxin reductase 1, cytoplasmic (Rattus norvegicus) (O89049 whole entry, looked up): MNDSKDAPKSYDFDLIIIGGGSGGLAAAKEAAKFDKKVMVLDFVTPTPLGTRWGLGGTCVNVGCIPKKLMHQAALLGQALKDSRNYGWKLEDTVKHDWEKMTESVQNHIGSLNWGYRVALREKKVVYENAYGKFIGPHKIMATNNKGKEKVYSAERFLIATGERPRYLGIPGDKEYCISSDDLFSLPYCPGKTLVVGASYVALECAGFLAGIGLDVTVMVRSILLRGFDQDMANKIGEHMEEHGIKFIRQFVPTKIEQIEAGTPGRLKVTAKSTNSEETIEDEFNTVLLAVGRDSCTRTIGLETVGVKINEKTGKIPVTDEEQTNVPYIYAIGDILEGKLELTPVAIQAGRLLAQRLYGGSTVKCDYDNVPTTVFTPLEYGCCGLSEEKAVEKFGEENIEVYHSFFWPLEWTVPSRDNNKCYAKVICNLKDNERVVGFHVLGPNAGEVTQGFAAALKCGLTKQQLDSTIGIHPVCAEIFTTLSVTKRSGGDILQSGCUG
Sequence of Chromobox protein homolog 1 (Homo sapiens) (P83916 whole entry, looked up): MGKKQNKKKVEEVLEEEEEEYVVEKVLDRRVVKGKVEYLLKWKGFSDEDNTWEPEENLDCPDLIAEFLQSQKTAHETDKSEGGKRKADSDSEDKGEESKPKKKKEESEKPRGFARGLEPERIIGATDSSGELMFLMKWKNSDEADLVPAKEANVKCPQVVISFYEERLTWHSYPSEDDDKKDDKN
Sequence of Tumor susceptibility gene 101 protein (Homo sapiens) (Q99816 whole entry, looked up, the tested form may be a part): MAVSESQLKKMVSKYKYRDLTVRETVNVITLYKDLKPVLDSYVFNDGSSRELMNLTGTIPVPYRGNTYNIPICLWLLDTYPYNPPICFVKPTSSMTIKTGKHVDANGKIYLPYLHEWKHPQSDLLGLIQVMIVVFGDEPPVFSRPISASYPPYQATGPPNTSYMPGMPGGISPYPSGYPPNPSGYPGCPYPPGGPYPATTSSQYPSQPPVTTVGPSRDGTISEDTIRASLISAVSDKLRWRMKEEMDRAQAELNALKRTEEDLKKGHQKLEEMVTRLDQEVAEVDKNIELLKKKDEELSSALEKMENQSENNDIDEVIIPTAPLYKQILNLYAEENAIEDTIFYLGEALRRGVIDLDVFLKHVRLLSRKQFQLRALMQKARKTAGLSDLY
Sequence of Flap endonuclease 1 (Homo sapiens) (P39748 whole entry, looked up): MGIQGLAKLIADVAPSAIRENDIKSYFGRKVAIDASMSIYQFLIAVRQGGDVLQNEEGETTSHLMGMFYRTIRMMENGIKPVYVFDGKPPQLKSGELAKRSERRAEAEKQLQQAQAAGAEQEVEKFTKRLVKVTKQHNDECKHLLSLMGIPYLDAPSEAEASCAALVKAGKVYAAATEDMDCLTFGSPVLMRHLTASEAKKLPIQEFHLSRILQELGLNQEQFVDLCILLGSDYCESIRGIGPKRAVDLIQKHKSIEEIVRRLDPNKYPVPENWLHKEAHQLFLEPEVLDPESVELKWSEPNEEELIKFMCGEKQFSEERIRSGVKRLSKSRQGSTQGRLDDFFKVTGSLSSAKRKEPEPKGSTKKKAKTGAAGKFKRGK
Sequence of Cytochrome P450 1A2 (Homo sapiens) (P05177 whole entry, looked up): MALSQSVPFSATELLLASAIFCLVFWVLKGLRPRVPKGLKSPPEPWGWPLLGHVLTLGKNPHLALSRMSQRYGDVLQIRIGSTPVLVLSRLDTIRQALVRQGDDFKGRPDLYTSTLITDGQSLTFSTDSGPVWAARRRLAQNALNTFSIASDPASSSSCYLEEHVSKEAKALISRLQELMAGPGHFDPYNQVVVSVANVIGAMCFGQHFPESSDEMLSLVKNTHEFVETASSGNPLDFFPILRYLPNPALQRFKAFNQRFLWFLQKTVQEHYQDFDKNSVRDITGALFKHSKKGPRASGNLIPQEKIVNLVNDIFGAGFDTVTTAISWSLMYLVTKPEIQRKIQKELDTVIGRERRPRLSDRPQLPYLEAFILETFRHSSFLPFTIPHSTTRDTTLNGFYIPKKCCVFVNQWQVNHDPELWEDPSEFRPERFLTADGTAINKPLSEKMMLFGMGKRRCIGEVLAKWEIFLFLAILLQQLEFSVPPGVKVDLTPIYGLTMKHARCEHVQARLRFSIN
Sequence of Ubiquitin carboxyl-terminal hydrolase 2 (Homo sapiens) (O75604 whole entry, looked up): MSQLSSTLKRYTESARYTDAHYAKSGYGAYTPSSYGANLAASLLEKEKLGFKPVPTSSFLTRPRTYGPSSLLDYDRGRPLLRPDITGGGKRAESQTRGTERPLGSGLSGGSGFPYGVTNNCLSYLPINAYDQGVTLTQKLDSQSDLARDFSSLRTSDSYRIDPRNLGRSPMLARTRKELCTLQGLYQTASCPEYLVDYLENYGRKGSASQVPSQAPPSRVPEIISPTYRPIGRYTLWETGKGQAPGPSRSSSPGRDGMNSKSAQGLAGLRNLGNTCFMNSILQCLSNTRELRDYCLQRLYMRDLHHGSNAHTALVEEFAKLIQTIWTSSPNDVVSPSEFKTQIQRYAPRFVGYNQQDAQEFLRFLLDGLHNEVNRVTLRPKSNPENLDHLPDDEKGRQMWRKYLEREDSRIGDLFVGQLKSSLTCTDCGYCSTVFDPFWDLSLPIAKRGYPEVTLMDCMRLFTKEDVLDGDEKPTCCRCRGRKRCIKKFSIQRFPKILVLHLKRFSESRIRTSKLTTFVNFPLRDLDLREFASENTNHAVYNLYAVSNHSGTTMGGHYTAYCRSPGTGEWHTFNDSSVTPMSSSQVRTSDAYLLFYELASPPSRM
Sequence of Methanococcus maripaludis chaperonin (MmCpn) (Q6LX38 1-543): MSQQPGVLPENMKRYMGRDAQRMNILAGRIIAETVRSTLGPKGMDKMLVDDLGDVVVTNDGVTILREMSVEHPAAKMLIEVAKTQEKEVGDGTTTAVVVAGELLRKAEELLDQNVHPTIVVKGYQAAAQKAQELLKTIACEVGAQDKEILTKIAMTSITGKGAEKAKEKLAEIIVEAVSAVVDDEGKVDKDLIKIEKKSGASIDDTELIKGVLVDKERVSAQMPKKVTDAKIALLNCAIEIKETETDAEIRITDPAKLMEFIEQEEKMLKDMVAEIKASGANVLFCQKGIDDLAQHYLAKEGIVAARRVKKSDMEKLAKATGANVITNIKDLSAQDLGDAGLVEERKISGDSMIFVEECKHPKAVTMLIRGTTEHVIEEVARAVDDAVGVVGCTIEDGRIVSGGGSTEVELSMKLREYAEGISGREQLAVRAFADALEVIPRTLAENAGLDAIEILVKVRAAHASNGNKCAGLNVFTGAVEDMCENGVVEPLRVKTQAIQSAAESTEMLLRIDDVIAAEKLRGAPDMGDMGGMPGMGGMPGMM
Sequence of ATP-dependent 6-phosphofructokinase (Trypanosoma brucei brucei) (O15648 whole entry, looked up): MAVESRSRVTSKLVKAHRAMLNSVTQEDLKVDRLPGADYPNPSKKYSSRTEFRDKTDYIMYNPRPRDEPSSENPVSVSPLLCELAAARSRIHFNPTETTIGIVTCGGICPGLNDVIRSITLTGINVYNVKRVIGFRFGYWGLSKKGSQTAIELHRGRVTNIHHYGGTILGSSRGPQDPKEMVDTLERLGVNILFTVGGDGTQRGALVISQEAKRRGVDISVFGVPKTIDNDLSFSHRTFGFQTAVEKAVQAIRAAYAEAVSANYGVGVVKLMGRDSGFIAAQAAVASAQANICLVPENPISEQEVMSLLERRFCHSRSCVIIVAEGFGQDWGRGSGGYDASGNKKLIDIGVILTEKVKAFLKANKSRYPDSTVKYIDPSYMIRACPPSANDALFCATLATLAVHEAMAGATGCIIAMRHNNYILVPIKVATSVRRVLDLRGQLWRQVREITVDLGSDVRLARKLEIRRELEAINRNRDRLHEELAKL
Sequence of D(1A) dopamine receptor (Homo sapiens) (P21728 whole entry, looked up): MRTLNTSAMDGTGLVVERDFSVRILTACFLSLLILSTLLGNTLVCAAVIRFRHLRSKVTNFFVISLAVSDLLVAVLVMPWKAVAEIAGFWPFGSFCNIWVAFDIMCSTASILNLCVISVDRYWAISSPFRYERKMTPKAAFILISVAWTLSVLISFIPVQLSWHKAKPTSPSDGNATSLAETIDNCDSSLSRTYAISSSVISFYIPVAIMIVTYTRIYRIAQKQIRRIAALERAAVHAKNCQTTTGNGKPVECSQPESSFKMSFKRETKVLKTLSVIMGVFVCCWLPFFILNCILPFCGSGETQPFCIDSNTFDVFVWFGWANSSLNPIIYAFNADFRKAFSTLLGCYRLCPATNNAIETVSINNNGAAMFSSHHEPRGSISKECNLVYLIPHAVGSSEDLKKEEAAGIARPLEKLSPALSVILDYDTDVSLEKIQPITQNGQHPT
Sequence of Beta-2 adrenergic receptor (Homo sapiens) (P07550 whole entry, looked up): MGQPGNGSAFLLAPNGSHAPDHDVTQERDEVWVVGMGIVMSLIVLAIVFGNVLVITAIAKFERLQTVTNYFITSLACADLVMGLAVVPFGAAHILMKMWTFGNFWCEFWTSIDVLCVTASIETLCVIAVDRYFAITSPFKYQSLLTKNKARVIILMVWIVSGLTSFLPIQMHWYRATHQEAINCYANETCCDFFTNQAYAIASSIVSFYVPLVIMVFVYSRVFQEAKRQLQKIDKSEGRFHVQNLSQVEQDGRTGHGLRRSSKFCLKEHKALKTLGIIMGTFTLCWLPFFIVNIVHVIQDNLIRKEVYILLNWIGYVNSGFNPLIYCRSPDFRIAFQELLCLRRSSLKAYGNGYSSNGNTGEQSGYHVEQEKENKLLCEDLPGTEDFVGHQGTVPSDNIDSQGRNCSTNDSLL

Turning to `N#CC(O[C@@H]1O[C@H](CO[C@@H]2O[C@H](CO)[C@@H](O)[C@H](O)[C@H]2O)[C@@H](O)[C@H](O)[C@H]1O)c1ccccc1` (stereo not given in full), the result in [1] and in test [4] was inactive. In [2], the Potency result is “inactive”. Further, the max response in test [3] was -0.601%.

For the compound `C=C(C)[C@@H]1CCC(C)=C[C@H]1c1c(O)cc(CCCCC)cc1O`, the outcome in test [1] and in [4] was inactive. Also, the Potency in [2] is 11.2 µM (active). Moreover, the max response in test [3] was 0.918%.

For `C[C@H]1C2Cc3ccc(O)cc3[C@]1(C)CCN2CC1CC1`, the compound was classed as inactive in test [5], in test [9], in test [10], in test [11], in test [12] and in test [13]. The compound was called inactive in test [14], in [15], in [16], in test [17], in test [19] and in test [20]. Moreover, the Potency entry in test [6], in test [7], in test [8] and in [18] was “inactive” in each case.

For the compound `CC12CCC3C(CCC4=C(O)C(=O)CCC43C)C1CCC2=O` (stereo not given), the compound was called inactive in test [5], in test [9], in test [10], in [11], in test [12] and in test [13]. Moreover, the result in [14], in [15], in [16], in [17], in test [19] and in test [20] was inactive. Besides, the Potency result in test [6], in [7], in test [8] and in test [18] was “inactive” throughout.
